Measurements: PubChem BioAssay AID602229 (The Scripps Research Institute Molecular Screening Center, 2012)
Hit rate of the full screen: of about 360,000 compounds, about 1,300 (0.36%) were called active. What follows is part of a selection rich in actives, with near analogues and random picks from the rest. Unmarked numbers belong to inactive results.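 The calls were made as follows: active = inhibition above the mean of all tested compounds plus 3 SD (cut at about 70% in these data); inactive = the rest.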

molecular target: Photoreceptor-specific nuclear receptor (Homo sapiens) (UniProt Q9Y5X4); test: NCOR release from NR2E3 in cells – cell-based, luminescence, CHO-S, Gal4-NCOR/VP16-NR2E3, primary screen (AID 602229); conditions: CHO-S Gal4-NCOR/VP16-NR2E3 two-hybrid, luciferase; at 3.98 µM; active compounds read high;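 also: 0% = DMSO with NR2E3 transfected cells and 100% = cells lacking NR2E3 construct; higher means lower luciferase signal from less NR2E3 corepressor binding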
Sequence (Q9Y5X4 whole entry, looked up, the tested form may be a part): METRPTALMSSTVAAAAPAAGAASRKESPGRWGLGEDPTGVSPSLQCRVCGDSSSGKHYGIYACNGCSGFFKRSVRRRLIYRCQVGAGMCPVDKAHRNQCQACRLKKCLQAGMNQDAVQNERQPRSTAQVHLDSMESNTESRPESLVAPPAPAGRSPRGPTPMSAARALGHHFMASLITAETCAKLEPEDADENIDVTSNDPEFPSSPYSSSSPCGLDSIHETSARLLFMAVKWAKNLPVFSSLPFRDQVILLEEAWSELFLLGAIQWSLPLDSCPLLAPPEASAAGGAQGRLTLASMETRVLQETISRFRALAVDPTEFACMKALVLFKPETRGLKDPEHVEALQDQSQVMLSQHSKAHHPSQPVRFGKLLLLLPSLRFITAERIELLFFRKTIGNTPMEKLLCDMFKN

Row | SMILES | inhibition of corepressor binding
1 | O=C(CC(O)(C(F)(F)F)C(F)(F)F)Nc1ccc(Cl)c(Cl)c1 | 107% (active)
2 | CS(=O)(=O)Nc1ccccc1N=C(c1ccccc1)c1ccccc1 | 7.7%
3 | COc1cccc(CNc2nc(NCc3ccccc3OC)nc3ccsc23)c1 | 54.7%
4 | COc1cccc(CNC(C)C(=O)Nc2ccc(S(=O)(=O)N3CCCC3)cc2)c1 (centres undefined) | 3.95%
5 | CCOc1ccccc1N1CCN(C(=O)c2ccc3[nH]c(C)c(C)c3c2)CC1 | -57.3%
6 | CCCc1cc(=O)n2[nH]c(C)c(-c3ccc(Cl)cc3)c2n1 | 43.4%
7 | Cc1nc2c(OCc3cccc(Cl)c3)cccn2c1N(C)CC1CC1 | 79.4% (active)
8 | N#C[C@]1(S(=O)(=O)c2ccccc2)C[C@@H]2ON=C(c3cccc(Br)c3)[C@@H]2C1 | 77.6% (active)
9 | Cc1nc(-c2ccc(F)cc2)c(CC(=O)N2CCN(S(=O)(=O)c3ccc(F)cc3)CC2)s1 | -1.49%
10 | COc1ccc(S(=O)(=O)NCCOc2ccccc2)cc1F | -29.5%
11 | CC(C)(C)Nc1nc(-c2ccccn2)nc2ccccc12 | 98.8% (active)
12 | O=S(=O)(Nc1ccc(-c2ccc(N3CCOCC3)nn2)cc1)c1cc(Cl)ccc1Cl | -41.5%
13 | Cc1ccc(Cn2cc(CN3CC(N4CCN(C)CC4)CS3(=O)=O)nn2)cc1 (centres undefined) | 9.78%
14 | CCOc1ccc(S(=O)(=O)n2ccnc2)c2ccccc12 | 17.1%
15 | COc1ccc(OC)c(NC(=O)CN(C)CCOc2ccc(Br)cc2)c1 | 7.2%
16 | Cc1ccc(C)c(NC(=O)CN(C)C(=O)c2ccc3ncsc3c2)c1 | -19.7%
17 | COC(=O)c1ccccc1NC(=O)C1CCN(S(=O)(=O)c2cc(OC)ccc2OC)CC1 | -0.68%
18 | Cn1c(=O)oc2cc(S(=O)(=O)N3CCC(C(=O)Nc4ccc(OC(F)(F)F)cc4)CC3)ccc21 | -16.6%
19 | COC(=O)[C@]1(S(=O)(=O)c2ccccc2)C[C@@H]2ON=C(c3ccc(OC)cc3)[C@@H]2C1 | -7.87%
20 | COc1cc(OC)cc(C2=Cc3ccccc3C(CC(=O)c3ccco3)N2c2ccc(-c3cnc(OC)nc3)cc2)c1 (centres undefined) | -30.9%
21 | COc1ccc(C(=O)NC2CC(C)(C)Cc3c2cnn3-c2ccccc2)c(OC)c1 (centres undefined) | -23.7%
22 | COc1ccc(CNC(=O)COc2cccnc2[N+](=O)[O-])cc1 | -7.82%
23 | COc1cccc(N2CCN(C(=O)C3CCCN(S(=O)(=O)c4cnc[nH]4)C3)CC2)c1 (centres undefined) | -11%

Row | SMILES | inhibition of corepressor binding
24 | COC(=O)[C@]12CCCCC=C1N(Cc1ccco1)C(=O)[C@H](CC(=O)NCCCCc1ccccc1)C2 | -23.9%
25 | COc1ccc(CCNC(=O)CSCc2ccc(Br)cc2)cc1OC | -15%
26 | Cc1c(C(=O)N(Cc2ccccc2)Cc2cccnc2)cnn1-c1ccc(F)cc1 | 0.5%
27 | O=C(C1CCN(S(=O)(=O)c2ccc(Br)s2)CC1)N1CCN(c2ccccc2)CC1 | -1.63%
28 | COc1ccc2c(c1)c(=Cc1ccc(N(C)C)cc1)c1cc(-c3ccccc3)[n+](C)n12 | 82.2% (active)
29 | O=C(CC(NCCN1CCOCC1)C(=O)O)Nc1cccc(Cl)c1 (centres undefined) | 5.57%
30 | CCOc1ccc(NC(=O)CN(C)C(=O)COc2cccc(CC)c2)cc1OCC | 2.58%
31 | C=CCC1(CC=C)CCCN1C(=O)c1cc(COc2ccc(-n3cncn3)cc2)on1 | 106% (active)
32 | O=C(Nc1cc(-c2ccccc2)nn1-c1ccccc1F)c1ccc([N+](=O)[O-])cc1 | 7.55%
33 | CCNC(=O)CCc1nc(-c2ccc(C(C)(C)C)cc2)no1 | 75.3% (active)
34 | CC1CN(Cc2ccco2)C(=S)N(c2ccccc2)C1=O (centres undefined) | 10.4%
35 | Cc1nn(-c2ccccc2)c(=O)c2noc(C)c12 | -0.89%
36 | CC1CCN(CCCn2c(SCC(=O)NC3CCCC3)nc3ccccc3c2=O)CC1 | -14.7%
37 | CC(C)(CNC(=O)c1ccc(Cl)c(S(=O)(=O)N2CCc3ccccc3C2)c1)N1CCOCC1 | -7.92%
38 | COc1cccc(CNC(=O)CCN2C(=S)NC(C)(C)CC2C)c1 (centres undefined) | 9.24%
39 | O=C(Nc1ccccc1C(=O)N1CCCCCC1)c1ccccc1Cl | -5.45%
40 | CCCCC(NS(=O)(=O)c1ccc(C)cc1)C(=O)Oc1ccc2c3c(c(=O)oc2c1)CCC3 (centres undefined) | -22.6%
41 | CCOC(=O)N1CCN(C(=O)C2CCN(Cc3ccc(OC)cc3OC)CC2)CC1 | 9.52%
42 | OC[C@@H]1CN(Cc2ccc(-c3ccccc3)cc2)C[C@H](n2cnc3c(NC4CCCC4)ncnc32)O1 | 91.4% (active)
43 | c1ccc(-c2nccc(-c3ccc(-n4cnc5ccccc54)cc3)n2)nc1 | 34.3%
44 | O=C(Nn1cnc2ccccc2c1=O)c1ccc([N+](=O)[O-])cc1Cl | -16.8%
45 | CCn1c(CNC(=O)c2cc(OC)c(OC)c(OC)c2)cc2cc(C)ccc21 | 89.3% (active)
46 | Cc1ccnc2nc(C(=O)Nc3nnc(-c4ccccc4)o3)nn12 | 0.21%

Row | SMILES | inhibition of corepressor binding
47 | CN(C)c1ccc(NC(=O)CSc2n[nH]c(-c3ccco3)n2)cc1 | -21.3%
48 | CCOc1ccc(S(=O)(=O)N2CCCCCC2)c2ccccc12 | 75.7% (active)
49 | COc1cc(NC(=O)c2ccccc2NS(=O)(=O)c2ccc(Cl)s2)cc(OC)c1 | 97.8% (active)
50 | CCCC(=O)Nc1nnc(CC(=O)OCC)s1 | 12.6%
51 | O=C1C=C(c2cc(C(F)(F)F)cc(C(F)(F)F)c2)C[C@@H](c2ccc3c(c2)OCO3)C1 | -2.34%
52 | COc1ccc(NC(=O)CC2SC(N3CCCCC3)=NC2=O)cc1OC (centres undefined) | 8.6%
53 | Cc1ccc([N+](=O)[O-])cc1S(=O)(=O)N1CCCN(C)CC1 | -11.3%
54 | Cc1[nH]n(C(N)=S)c(=O)c1N=Nc1ccc(Cl)cc1Cl | -3.9%
55 | CC(C)OC(=O)c1ccc(NCc2cc(O)ccc2O)cc1Cl | -8.58%
56 | NC(=S)c1ccc(C(N)=S)o1 | -5.1%
57 | Cc1ccc(S(=O)(=O)Nc2ccc3ncccc3c2)cc1 | 74.2% (active)
58 | C/C(=C/C(=O)N1CCN(C)CC1)C(=O)O | -1.95%
59 | CCCOc1ccc(CN(CCO)CCO)cc1C(=O)OC | 5.92%
60 | Cc1cc(C)nc(NC(=O)Nc2ccccc2C(F)(F)F)n1 | -48.1%
61 | COc1cc(CC(=O)Nc2nc(-c3ccc(F)c(F)c3)cs2)cc(OC)c1OC | 103% (active)
62 | Oc1c(Cl)cc(Cl)c(Cl)c1Cc1c(O)c(Cl)cc(Cl)c1Cl | 90.7% (active)
63 | Nc1[nH]c(C(=O)c2ccccc2)c(-c2ccncc2)c1C(=O)NCc1cccc2ccccc12 | 3.22%
64 | O=C(/C=C/c1ccc(F)cc1)NC(=S)NNC(=O)c1cccnc1 | -36.2%
65 | CCC1CCCCN1C(=O)CSc1nc(C)cc(C)n1 (centres undefined) | 7.45%
66 | Cc1cc2oc(=O)cc(CN(C)Cc3ccc(OC(F)F)cc3)c2cc1Cl | -26%
67 | CCOC(=O)c1cccc(NS(=O)(=O)c2c(C(=O)N3CCCCCC3)c(C)n(C)c2C)c1 | -3.88%
68 | O=C(CN(CC1CCCO1)C(=O)CNS(=O)(=O)c1ccccc1)NCc1ccccc1 (centres undefined) | -7.79%
69 | OCCCNc1nccc(-c2cc(Nc3cccc(Cl)c3)ncn2)n1 | 101% (active)

Row | SMILES | inhibition of corepressor binding
70 | O=C(c1ccc(N2CCCC2=O)cc1)N1CCN(c2ccc(C(F)(F)F)cc2[N+](=O)[O-])CC1 | 82.8% (active)
71 | CCOC(=O)C1CCN(S(=O)(=O)c2c(C)noc2C)CC1 | -11.3%
72 | OC[C@@H]1CN(Cc2cccs2)C[C@H](n2cnc3c(NC4CCCC4)ncnc32)O1 | -11.2%
73 | COc1ccc(CC(=O)Nc2nc(-c3ccc(F)c(F)c3)cs2)cc1OC | 103% (active)
74 | CCn1cc(C(=O)N[C@@H](C)C(=O)NCCO)c(=O)c2cc3c(cc21)OCO3 | -12.3%
75 | CCCCN1C[C@H](c2ccc(Br)cc2)[C@@H](CC(=O)Nc2ccc(Br)cc2)C1=O | -20.7%
76 | O=C(CN1CCSCC1)N/N=C/c1ccc(F)cc1F | -6.92%
77 | CC[C@]1(c2ccccc2OC)C(=O)N(C(=O)OC)N1C(=O)OC | 14.9%
78 | CN(C)C1CN(Cc2cn(Cc3ccccc3)nn2)S(=O)(=O)C1 (centres undefined) | -4.65%
79 | O=S(=O)(c1ccc(F)cc1)N1CCN=C1SCc1cccc(F)c1 | 3.65%
80 | COc1ccc(C(=O)OCC(=O)Nc2cc(C)on2)cc1F | 20.3%
81 | COc1ccc(NC(=O)/C(Cl)=C(/Cl)S(=O)Cc2ccc(C)cc2)cn1 (centres undefined) | 84.1% (active)
82 | FC(F)(F)c1nnc2c3ccccc3c(Cl)nn12 | -2.37%
83 | CC(C)c1ccc(NC(=O)[C@@H](NC(=O)N2CC(=O)Nc3ccccc32)C(C)C)cc1 | -32.4%
84 | CC1(C)O[C@@H]2CC3C4C[C@H](F)C5=CC(=O)C=CC5(C)C4C(O)CC3(C)[C@]2(C(=O)CO)O1 (some centres undefined) | 7.42%
85 | CC(/C=C/c1ccco1)=N/NC(=O)C1COc2ccccc2O1 (centres undefined) | -22.3%
86 | O=S(=O)(Nc1ccccc1N1CCOCC1)c1ccc(Cl)s1 | -7.37%
87 | CC(=O)N1CCCc2cc(S(=O)(=O)N3CCCC(C(=O)N4CCN(c5cccc(Cl)c5)CC4)C3)ccc21 (centres undefined) | 97.5% (active)
88 | Cc1sc2ncnc(SCC(=O)NC3CCS(=O)(=O)C3)c2c1C (centres undefined) | 11.1%
89 | COc1ccc(CCNC(=O)CC2SC(=Nc3cc(C)cc(C)c3)NC2=O)cc1OC (centres undefined) | -33.4%
